Laboratory results reported in PubChem BioAssay AID504725 (Broad Institute, 2011).
Entries with a potency or affinity are not part of this list. Active and inactive are the calls of the source. The rule behind the calls is not given here.

Biological target: KSHV LANA C-terminal domain (residues 932-1162) binding to LBS DNA (UniProt O40947)
Test: inhibitors of C-LANA binding to LBS DNA, dose response, biochemical, fluorescence polarization, cherry-picked samples (AID 504725)
Settings: MBP-C-LANA / FAM-LBS DNA fluorescence polarization, percent change from plate compound-well median; series mostly up to 35 µM

outcome, inactive:
CCSc1nnc(Cc2cc(=O)[nH]c(=O)[nH]2)n1-c1ccc(F)cc1, C/C(=N\NC(=O)CCc1c(C)n[nH]c1C)c1ccc([N+](=O)[O-])cc1, CCc1sc(C(=O)NNC(=O)CNC(=O)c2ccccc2F)cc1C, O=C(C1CCCO1)N1CCN(c2ncccn2)CC1 (centres undefined), O=c1nc(N2CCOCC2)ccn1-c1nc(-c2ccccc2)sc1-c1ccccc1, CC(=O)NC(C(=O)c1ccccc1)C(=O)c1ccccc1, O=C(CCNc1ccc(Cc2ccncc2)cc1)c1cccc([N+](=O)[O-])c1, Oc1ccc(-c2nc3ccccn3c2NCc2ccco2)cc1, CC(C)(C)OC(=O)C[C@@H]1C/C=C\C[C@H](CC(=O)N(CCO)Cc2ccccc2)C(=O)N[C@@H](c2ccccc2)COC1=O, O=C(CN1CCN(C(=O)CNC(=O)c2ccc3c(c2)OCO3)CC1)Nc1ccc(F)cc1, COc1ccc(CC(=O)O/N=C(\N)c2ccc(OC)cc2)cc1, O=C(CN1CC[C@@]2(O)CCCC[C@H]2[C@@H]1c1ccc(F)cc1)NCc1ccco1, Cc1cc(C)nc(SCC(=O)N/N=C/c2cc(C)n(-c3ccccc3C)c2C)n1, COc1ccc(C2c3ccc(O)cc3Oc3ncn(CCCO)c(=N)c32)cc1OC (centres undefined), COc1cccc(C2CC(=O)Nc3cc4c(cc32)CCC4)c1 (centres undefined), O=C(O)C1(c2ccccc2)CCN(S(=O)(=O)c2ccc(Cl)s2)CC1, CCN(CC)S(=O)(=O)N1CCN(S(=O)(=O)N2CCOCC2)CC1, COc1cc(NC(=O)c2ccc(CNc3c(N4CCCC4)c(=O)c3=O)cc2)cc(OC)c1OC, Cc1ccc(-c2nnc(-c3ccc(NC(=O)c4ccco4)cc3)o2)cc1
